Reference: PubChem BioAssay (NCATS)
Records with an inconclusive call do not appear. Calls of active or inactive are those of the source. The call rests on the fitted dose curve; in most records, active means well fitted curve in the direction sought with a large enough effect; inconclusive means small, poorly fitted or top-dose-only effect, or another doubt; inactive means no such curve, though single readings can be large; an effect the other way counts as inactive or inconclusive.

What was measured:
MKL-2 = assay: qHTS assay to identify novel small-molecules to repurpose for Merkel cell carcinoma treatment (AID 1296009); details: MCC and control cell lines, CellTiter-Glo viability, 72 h; series mostly up to 46 µM; further: nearly all actives have a fitted effect of over 60% in size
Procedure, shortened: (§1)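 Viability readout: ATP luminescence (CellTiter-Glo) after 72 hr drug exposure at 37 degree celsius. Dose-response format was 8 points for NPC and 11 points for MIPE; data normalized to in-plate controls.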

NIH3T3 = assay: as above; details: MCC and control cell lines, CellTiter-Glo viability, 72 h
Procedure, shortened: as §1

UISO = assay: as above; details: MCC and control cell lines, CellTiter-Glo viability, 72 h; series mostly up to 46 µM
Procedure, shortened: as §1

WaGa = assay: as above; details: MCC and control cell lines, CellTiter-Glo viability, 72 h; series mostly up to 46 µM
Procedure, shortened: as §1

C33A = assay: Primary qHTS to identify gynecologic anti-cancer compounds using libraries of approved drugs and bioactive compounds (AID 1345084); details: Gynecologic cancer cell panel viability, ATPlite luminescence, 48 h; series mostly up to 57.5 µM; further: nearly all actives have a fitted effect of over 55% in size
Procedure, shortened: (§2)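 48 h compound exposure at 37 C, 5% CO2; five-point qHTS. ATPlite luminescence readout of cell ATP.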

CAOV3 = assay: as above; details: Gynecologic cancer cell panel viability, ATPlite luminescence, 48 h; series mostly up to 57.5 µM
Procedure, shortened: as §2

CASKI = assay: as above; details: Gynecologic cancer cell panel viability, ATPlite luminescence, 48 h; series mostly up to 57.5 µM
Procedure, shortened: as §2

Es-2 = assay: as above; details: Gynecologic cancer cell panel viability, ATPlite luminescence, 48 h; series mostly up to 57.5 µM
Procedure, shortened: as §2

HeLa = assay: as above; details: Gynecologic cancer cell panel viability, ATPlite luminescence, 48 h; series mostly up to 57.5 µM
Procedure, shortened: as §2

Hek293T = assay: as above; details: Gynecologic cancer cell panel viability, ATPlite luminescence, 48 h, control line for the selectivity index; series mostly up to 57.5 µM
Procedure, shortened: as §2

[1] = at 44.8 µM (top of the series) unless noted
On the % scale 0 is the no-effect control and ±100 the full control effect.

O=C(O)CSCC(=O)NC1CCSC1=O (configuration not stated)
inactive: Potency (MKL-2) | outcome (NIH3T3; [1]) | Potency (UISO) | Potency (WaGa) | Potency (C33A) | Potency (CAOV3) | Potency (CASKI) | Potency (Es-2) | Potency (HeLa) | Potency (Hek293T)

CNNCc1ccc(C(=O)NC(C)C)cc1
inactive: Potency (MKL-2) | outcome (NIH3T3; [1]) | Potency (UISO) | Potency (WaGa) | Potency (C33A) | Potency (CAOV3) | Potency (CASKI) | Potency (Es-2) | Potency (HeLa) | Potency (Hek293T)

C[C@@H](NCCCc1cccc(C(F)(F)F)c1)c1cccc2ccccc12
inactive: Potency (MKL-2) | outcome (NIH3T3; [1]) | Potency (UISO)

CNS(=O)(=O)CCc1ccc2[nH]cc(C3CCN(C)CC3)c2c1
inactive: Potency (MKL-2) | outcome (NIH3T3; [1]) | Potency (UISO) | Potency (WaGa) | Potency (C33A) | Potency (CAOV3) | Potency (CASKI) | Potency (Es-2) | Potency (HeLa) | Potency (Hek293T)

CCN(CC)CC#CCOC(=O)C(O)(c1ccccc1)C1CCCCC1 (configuration not stated)
inactive: Potency (MKL-2) | outcome (NIH3T3; [1]) | Potency (UISO) | Potency (WaGa)

O=C(O)c1cn(C2CC2)c2cc(N3CCNCC3)c(F)cc2c1=O
inactive: Potency (MKL-2) | outcome (NIH3T3; [1]) | Potency (UISO) | Potency (WaGa) | Potency (C33A) | Potency (CAOV3) | Potency (CASKI) | Potency (Es-2) | Potency (HeLa) | Potency (Hek293T)

COc1ccc(-c2ccc3cc(C(=O)O)ccc3c2)cc1C12CC3CC(CC(C3)C1)C2
inactive: Potency (MKL-2) | outcome (NIH3T3; [1]) | Potency (UISO) | Potency (WaGa) | Potency (C33A) | Potency (CAOV3) | Potency (CASKI) | Potency (Es-2) | Potency (HeLa) | Potency (Hek293T)

CNS(=O)(=O)Cc1ccc2[nH]cc(CCN(C)C)c2c1
inactive: Potency (MKL-2) | outcome (NIH3T3; [1]) | Potency (UISO) | Potency (WaGa) | Potency (C33A) | Potency (CAOV3) | Potency (CASKI) | Potency (Es-2) | Potency (HeLa) | Potency (Hek293T)

C[C@]12C=CC(=O)C=C1CC[C@@H]1[C@@H]2C(=O)C[C@@]2(C)[C@H]1CC[C@]2(O)C(=O)CO
inactive: Potency (MKL-2) | outcome (NIH3T3; [1]) | Potency (UISO) | Potency (WaGa) | Potency (C33A) | Potency (CAOV3) | Potency (CASKI) | Potency (Es-2) | Potency (HeLa) | Potency (Hek293T)

CN(Cc1cc(Br)cc(Br)c1N)C1CCCCC1
inactive: Potency (MKL-2) | outcome (NIH3T3; [1]) | Potency (UISO) | Potency (WaGa) | Potency (C33A) | Potency (CAOV3) | Potency (CASKI) | Potency (Es-2) | Potency (HeLa) | Potency (Hek293T)

CN(C)CCc1c[nH]c2ccc(C[C@H]3COC(=O)N3)cc12
inactive: Potency (MKL-2) | outcome (NIH3T3; [1]) | Potency (UISO) | Potency (WaGa) | Potency (C33A) | Potency (CAOV3) | Potency (CASKI) | Potency (Es-2) | Potency (HeLa) | Potency (Hek293T)

CC1=NN(c2ccccc2)C(=O)C1
inactive: Potency (MKL-2) | outcome (NIH3T3; [1]) | Potency (UISO) | Potency (WaGa) | Potency (C33A) | Potency (CAOV3) | Potency (CASKI) | Potency (Es-2) | Potency (HeLa) | Potency (Hek293T)

Nc1ccc(S(=O)(=O)Nc2ccccn2)cc1
inactive: Potency (MKL-2) | outcome (NIH3T3; [1]) | Potency (UISO) | Potency (WaGa) | Potency (C33A) | Potency (CAOV3) | Potency (CASKI) | Potency (Es-2) | Potency (HeLa) | Potency (Hek293T)

CCCOc1ccc(C(=O)OCCN(CC)CC)cc1N
inactive: Potency (MKL-2) | outcome (NIH3T3; [1]) | Potency (UISO) | Potency (WaGa) | Potency (C33A) | Potency (CAOV3) | Potency (CASKI) | Potency (Es-2) | Potency (HeLa) | Potency (Hek293T)

CCOC(=O)c1ccc(OC(=O)CCCCCN=C(N)N)cc1
inactive: Potency (MKL-2) | outcome (NIH3T3; [1]) | Potency (UISO) | Potency (WaGa) | Potency (C33A) | Potency (CAOV3) | Potency (CASKI) | Potency (Es-2) | Potency (HeLa) | Potency (Hek293T)

CC1=CC(=O)c2ccccc2C1=O
inactive: Potency (MKL-2) | outcome (NIH3T3; [1]) | Potency (UISO) | Potency (WaGa) | Potency (C33A) | Potency (CAOV3) | Potency (CASKI) | Potency (Es-2) | Potency (HeLa) | Potency (Hek293T)

N[C@@H](C(=O)N[C@@H]1C(=O)N2C(C(=O)O)=C(Cl)CS[C@H]12)c1ccccc1
inactive: Potency (MKL-2) | outcome (NIH3T3; at 9.27 µM (top of the series)) | outcome (NIH3T3; at 44.8 µM (top of the series)) | Potency (UISO) | Potency (WaGa) | activity change, negative = cytotoxicity (C33A) 7.76% [at 11.6 µM] | activity change, negative = cytotoxicity (CAOV3) 16.8% [at 11.6 µM] | activity change, negative = cytotoxicity (CASKI) 2.82% [at 11.6 µM] | activity change, negative = cytotoxicity (Es-2) 3.68% [at 11.6 µM] | activity change, negative = cytotoxicity (HeLa) 2.57% [at 11.6 µM] | activity change, negative = cytotoxicity (Hek293T) 4.98% [at 11.6 µM]

CNC1CCCN(c2c(F)cc3c(=O)c(C(=O)O)cn(C4CC4)c3c2OC)C1 (configuration not stated)
inactive: Potency (MKL-2) | outcome (NIH3T3; [1]) | Potency (UISO) | Potency (WaGa) | Potency (C33A) | Potency (CAOV3) | Potency (CASKI) | Potency (Es-2) | Potency (HeLa) | Potency (Hek293T)

COCCCOc1cc(C[C@@H](C[C@H](N)[C@@H](O)C[C@H](C(=O)NCC(C)(C)C(N)=O)C(C)C)C(C)C)ccc1OC
inactive: Potency (MKL-2) | outcome (NIH3T3; [1]) | Potency (UISO) | Potency (WaGa) | Potency (C33A) | Potency (CAOV3) | Potency (CASKI) | Potency (Es-2) | Potency (HeLa) | Potency (Hek293T)

CCn1cc(C(=O)O)c(=O)c2cc(F)c(N3CCNCC3)nc21
inactive: Potency (MKL-2) | outcome (NIH3T3; [1]) | Potency (UISO) | Potency (WaGa) | Potency (C33A) | Potency (CAOV3) | Potency (CASKI) | Potency (Es-2) | Potency (HeLa) | Potency (Hek293T)

CCN(CC)CCn1c(=O)c(Cc2ccc(OC)cc2)nc2ccccc21
inactive: Potency (MKL-2) | outcome (NIH3T3; [1]) | Potency (UISO) | Potency (WaGa)

O=C(O)CCn1c2c(c3ccccc31)C[C@H](NS(=O)(=O)c1ccc(F)cc1)CC2
inactive: Potency (MKL-2) | outcome (NIH3T3; [1]) | Potency (UISO) | Potency (WaGa) | Potency (C33A) | Potency (CAOV3) | Potency (CASKI) | Potency (Es-2) | Potency (HeLa) | Potency (Hek293T)
